Results published in ChEMBL document CHEMBL3988442, “University of Dundee, Small-Polar-MMV Screening Library” (2021).

The compounds below were run against AMP-activated protein kinase, AMPK (Homo sapiens) (UniProt P54646+O43741+P54619+Q9UGJ0+Q9Y478+Q13131+Q9UGI9) (assay: AMP-dependent Kinase enzyme assay. An in vitro enzyme assay that detects ADP turnover that is directly proportional to AMPK activity. This uses naive AMPK that is activated during the assay with MK-8722). Details: 30 µM.
Type: functional
Parameters: scale not given: direction of the effect not stated beside the values

Row | Compound | Percent Effect [%]
1 | CC(C)(O)CCc1cccc(C(=O)NCc2nccs2)c1 | 0.5
2 | COCC(=O)NCc1ccc(-c2ncncc2C(=O)N(C)C)cc1 | 5.99
3 | COc1nc2c(cc1C(=O)NC(C)Cc1cc(C)n[nH]1)CCC2 (stereo not given) | -15.8
4 | Cc1nc(CC(C)C)cc(C(=O)N2C[C@@H](N(C)C)[C@H](C(C)C)C2)n1 | -4.31
5 | O=C(Cn1cc(-c2ccccc2)cn1)N1CCNC1=O | 0.445
6 | Cc1cc(=O)n2nc(Oc3cccc(C(N)=O)c3)sc2n1 | -11.1
7 | CC(C)n1ccnc1C1CCN(c2nccc(C(F)(F)F)n2)CC1 | 15.9
8 | Cc1nc(COc2ccc(N(C)S(C)(=O)=O)cc2)sc1C | -7
9 | CN(Cc1cc(Br)cn1C)C(=O)Cc1cccnc1 | -10.2
10 | CN1CCCC(CNC(=O)CN(C)S(=O)(=O)c2cccnc2)C1 (stereo not given) | -10.7
11 | CSc1nccc(N2CCC(NCc3ccc4c(c3)OCO4)CC2)n1 | 15
12 | CC(C)c1cc(C(=O)N(Cc2ccncc2)CC2CCCO2)no1 (stereo not given) | -4.12
13 | O=C(NCc1cccnc1-n1cncn1)c1cc(Cl)ccn1 | -11.1
14 | O=S(=O)(NCCCn1cncn1)c1ccc2c(c1)CCO2 | 4.51
15 | CCC(=O)NC(CC)c1ccccc1C (stereo not given) | 7.08
16 | c1ccc(CCN2CCC(OCC3CCCCO3)CC2)nc1 (stereo not given) | 11.2
17 | O=C(c1nnn(-c2ccccc2)n1)N(CCO)CCO | 0.534
18 | CC(C)(C)CC(NC(=O)N1CCS(=O)(=O)CC1)C(F)(F)F (stereo not given) | -0.804
19 | CN(C)c1ncccc1NC(=O)COC1CCCC1 | 6.19
20 | c1nn(C2CCCCC2)cc1-c1cncn1CCCN1CCCCC1 | 1.56

Row | Compound | Percent Effect [%]
21 | CN(Cc1cc(Br)cs1)Cc1nnsc1Cl | 15.7
22 | CC(C)Cn1ncc(C(=O)NS(=O)(=O)C2CCCC2)c1C1CC1 | 5.57
23 | O=C(NCc1cc(Br)cs1)Nc1cn[nH]c1 | -0.469
24 | CCCN(Cc1nnnn1C1CC1)CC1COc2ccccc2O1 (stereo not given) | 7.59
25 | Cc1ccccc1CC(=O)NCc1cnc(CC2CCN(C)CC2)cn1 | 4.22
26 | Cc1cc(NCCc2cnccn2)nc(-c2ccccc2O)n1 | 19.4
27 | CC(OCC1CC1)C(=O)Nc1nccn1Cc1ccccc1 (stereo not given) | 5.4
28 | Cc1ccc2occ(CN3CCN(c4ncccn4)CC3)c(=O)c2c1 | -1.29
29 | CCN(CC)S(=O)(=O)NCC1Cc2ccccc2O1 (stereo not given) | -0.544
30 | O=C(c1ccncc1)N1CCC(Oc2cccc(C(F)(F)F)c2)CC1 | -1.49
31 | Cn1ncc2c(NC3CCC3)nc(-c3ccncc3)nc21 | 87.5
32 | Cc1c(C(=O)N2CCC3(CCCNC3=O)C2)sc2nc[nH]c(=O)c12 (stereo not given) | 13.6
33 | Cc1cc(-c2n[nH]c3c2CN(S(=O)(=O)c2ccsc2)CC3)c(C)o1 | 4.26
34 | Cc1n[nH]c(C)c1CCNC(=O)Nc1ccc(S(C)(=O)=O)cc1 | 4.13
35 | CN1C[C@H](c2ccccc2)[C@H]2CN(C(=O)Cc3ccc(O)cc3)CC[C@H]21 | 4.46
36 | O=C(CCN1CCOCC1)Nc1cccc(CNCc2cccs2)c1 | -8.77
37 | Cc1nnc(NC(=O)NCCCN2CCC(C(N)=O)CC2)s1 | 5.59
38 | CC(=O)c1sc(C(NC(=O)c2ccccc2)C2CC2)nc1C (stereo not given) | -2.1
39 | Cc1ccc(-n2cc(CN3CCOCC(CN(C)C)C3)cn2)cc1C (stereo not given) | 8.42
40 | COCc1ccccc1NC(=O)CCNC(=O)c1ccoc1 | -3.07
